Experimental data published in PubChem BioAssay AID1159580 (chemical genetic matrix, 2015).
About 2,000 (36%) of roughly 5,500 compounds were called active. Another 18% or so got no clear call; they are omitted. Rule as the data show it: active = normalized growth mostly below about 0.91 (no sharp cut-off); inconclusive = no clear call, values can overlap the other calls; inactive = mostly above about 0.92. Some of the results follow.

Test: chemical genetic growth profiling, strain panel (AID 1159580);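 also: tested at 20 µM; growth read once vehicle control cultures reached saturation at 30 °C; 1 = growth at the plate median or of vehicle wells; lower values mean less growth of the strain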
Details: S. cerevisiae deletion strains, growth OD
[1] = locus YHR030C, strain SLT2, stronger effect = lower value
[2] = locus YHR079C, strain IRE1, stronger effect = lower value
[3] = locus YJL095W, strain BCK1, stronger effect = lower value
[4] = locus YJR066W, strain TOR1, stronger effect = lower value
[5] = locus YLR113W, strain HOG1, stronger effect = lower value
[6] = locus YNL183C, strain NPR1, stronger effect = lower value
[7] = locus YOR231W, strain MKK1, stronger effect = lower value
[8] = locus YPL256C, strain CLN2, stronger effect = lower value

Measured: normalized growth

COc1cc2c3cc1Oc1c(OC)c(OC)cc4c1[C@@H](Cc1cccc(c1)Oc1ccc(c(O)c1)C[C@@H]3N(C)CC2)N(C)CC4
inactive: [1] 1.02 | [2] 1.01 | [3] 0.994 | [4] 0.984 | [5] 0.968 | [6] 0.983 | [7] 1.03 | [8] 1.07

COc1ccc2cc1Oc1ccc(cc1)C[C@H]1c3c(cc4c(c3Oc3cc5c(cc3OC)CCN(C)[C@@H]5C2)OCO4)CCN1C
inactive: locus YAL021C, strain ccr4, stronger effect = lower value 1.01 | locus YAL026C, strain drs2, stronger effect = lower value 1.01 | locus YAL030W, strain snc1, stronger effect = lower value 0.989 | locus YBL061C, strain skt5, stronger effect = lower value 1.01 | locus YBR009C, strain hhf1, stronger effect = lower value 0.959 | locus YBR023C, strain chs3, stronger effect = lower value 1.01 | locus YBR171W, strain sec66, stronger effect = lower value 0.982 | locus YBR231C, strain swc5, stronger effect = lower value 0.959 | locus YBR279W, strain paf1, stronger effect = lower value 0.992 | locus YCL011C, strain gbp2, stronger effect = lower value 1.01 | locus YCL016C, strain dcc1, stronger effect = lower value 1.03 | locus YCL061C, strain MRC1, stronger effect = lower value 0.984 | locus YCL069W, strain vba3, stronger effect = lower value 0.969 | locus YCR088W, strain abp1, stronger effect = lower value 0.987 | locus YDL005C, strain med2, stronger effect = lower value 0.983 | locus YDL040C, strain nat1, stronger effect = lower value 0.982 | locus YDR001C, strain nth1, stronger effect = lower value 0.989 | locus YDR069C, strain doa4, stronger effect = lower value 0.979 | locus YDR137W, strain rgp1, stronger effect = lower value 1.1 | locus YDR159W, strain sac3, stronger effect = lower value 0.875 | locus YDR195W, strain ref2 0.942 | locus YDR297W, strain sur2, stronger effect = lower value 1 | locus YDR334W, strain swr1, stronger effect = lower value 0.963 | locus YDR335W, strain msn5, stronger effect = lower value 1.01 | locus YDR392W, strain spt3, stronger effect = lower value 0.743 | locus YEL003W, strain gim4, stronger effect = lower value 0.975 | locus YEL037C, strain rad23, stronger effect = lower value 0.969 | locus YEL061C, strain CIN8 (second series), stronger effect = lower value 0.98 | locus YER015W, strain faa2, stronger effect = lower value 0.994 | locus YER016W, strain bim1, stronger effect = lower value 1.06 | locus YER111C, strain swi4, stronger effect = lower value 0.997 | locus YER155C, strain BEM2 (second series), stronger effect = lower value 0.874 | locus YFR010W, strain ubp6, stronger effect = lower value 0.966 | locus YGL167C, strain pmr1, stronger effect = lower value 0.976 | locus YGL173C, strain kem1, stronger effect = lower value 0.961 | locus YGL227W, strain vid30, stronger effect = lower value 0.996 | locus YGL240W, strain doc1, stronger effect = lower value 0.962 | locus YGL253W, strain hxk2, stronger effect = lower value 1.01 | locus YHR013C, strain ard1, stronger effect = lower value 0.964 | locus YHR027C, strain rpn1, stronger effect = lower value 0.996 | [1] 1.03 | [2] 1.08 | locus YHR142W, strain chs7, stronger effect = lower value 1.03 | locus YJL092W, strain hpr5, stronger effect = lower value 0.988 | locus YJL095W, strain BCK1 (second series), stronger effect = lower value 0.989 | [3] 1.03 | locus YJL115W, strain asf1, stronger effect = lower value 0.974 | locus YJL129C, strain trk1, stronger effect = lower value 1 | locus YJL154C, strain vps35, stronger effect = lower value 0.986 | locus YJL164C, strain tpk1, stronger effect = lower value 0.962 | locus YJL166W, strain qcr8, stronger effect = lower value 0.955 | locus YJL187C, strain SWE1, stronger effect = lower value 1.01 | [4] 0.987 | locus YKL160W, strain elf1, stronger effect = lower value 1.05 | locus YKR026C, strain gcn3, stronger effect = lower value 0.964 | locus YKR091W, strain srl3, stronger effect = lower value 0.99 | locus YLL001W, strain dnm1, stronger effect = lower value 0.959 | locus YLL026W, stronger effect = lower value 0.999 | locus YLL041C, strain sdh2, stronger effect = lower value 0.977 | locus YLR027C, strain aat2, stronger effect = lower value 1 | [5] 1.07 | locus YLR221C, strain rsa3, stronger effect = lower value 0.997 | locus YLR258W, strain gsy2, stronger effect = lower value 1 | locus YLR262C, strain YPT6 (second series), stronger effect = lower value 1.04 | locus YLR320W, strain mms22, stronger effect = lower value 0.922 | locus YLR342W, strain FKS1, stronger effect = lower value 1.02 | locus YLR357W, strain rsc2, stronger effect = lower value 0.934 | locus YLR370C, strain arc18, stronger effect = lower value 0.999 | locus YLR384C, strain iki3, stronger effect = lower value 1 | locus YML120C, strain ndi1, stronger effect = lower value 0.969 | locus YMR058W, strain fet3, stronger effect = lower value 0.978 | locus YMR125W, strain sto1, stronger effect = lower value 1 | locus YMR129W, stronger effect = lower value 0.971 | locus YMR205C, strain PFK2, stronger effect = lower value 0.973 | locus YMR231W, strain pep5, stronger effect = lower value 0.985 | locus YNL071W, strain lat1, stronger effect = lower value 0.982 | [6] 0.951 | locus YNL209W, strain ssb2, stronger effect = lower value 0.99 | locus YNL248C, strain rpa49, stronger effect = lower value 1.02 | locus YNL322C, strain KRE1 (second series), stronger effect = lower value 1 | locus YNR049C, strain mso1, stronger effect = lower value 1 | locus YOR001W, strain rrp6, stronger effect = lower value 0.953 | locus YOR070C, strain gyp1, stronger effect = lower value 1 | locus YOR080W, strain dia2, stronger effect = lower value 0.977 | locus YOR083W, strain WHI5, stronger effect = lower value 1 | locus YOR106W, strain vam3, stronger effect = lower value 1.04 | [7] 1.06 | locus YOR265W, strain rbl2, stronger effect = lower value 1 | locus YOR270C, strain vph1, stronger effect = lower value 1.06 | locus YOR290C, strain snf2, stronger effect = lower value 1.04 | locus YPL051W, strain arl3, stronger effect = lower value 1.04 | locus YPL078C, strain atp4, stronger effect = lower value 1.03 | locus YPL106C, strain sse1, stronger effect = lower value 0.949 | locus YPL240C, strain hsp82, stronger effect = lower value 0.985 | [8] 1.07
